This is part of a sample that, as a whole, favours compounds with a hit. Of some 79,000 tested, about 15% had one in any assay. Calls of active or inactive are those of the source. No stated cut-off is given here; in the data, active means growth inhibition above about 70%; inactive means the rest.
Experiments:
[1] = NCI Yeast Anticancer Drug Screen. Data for the rad50 strain (AID 155);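 further: 0% = growth of vehicle-only cultures of the same strain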; settings: S. cerevisiae rad50 strain growth inhibition, hits give high values
Outline: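 Vehicle-treated cultures provide the reference for the growth inhibition reported for compound-exposed, repair-deficient yeast.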

[2] = NCI Yeast Anticancer Drug Screen. Data for the mec2-1 strain (AID 157); settings: S. cerevisiae mec2-1 strain, hits give high values
Outline: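 Compounds were applied to mec2-1 yeast cells. Their growth was then compared with that of vehicle-treated cultures to give growth inhibition.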

[3] = NCI Yeast Anticancer Drug Screen. Data for the sgs1 mgt1 strain (AID 161);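 further: 0% = growth of cultures given vehicle only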; settings: S. cerevisiae sgs1 mgt1 strain, hits give high values
Outline: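 Growth of a repair-deficient yeast mutant was monitored after compound treatment and expressed as inhibition relative to vehicle-treated cultures.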

[4] = NCI Yeast Anticancer Drug Screen. Data for the cln2 rad14 strain (AID 165);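 further: 0% = growth equal to vehicle treated cultures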; settings: S. cerevisiae cln2 rad14 strain, hits give high values
Outline: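 Strain: cln2 rad14 yeast, altered in cell cycle control and DNA damage repair. Read-out: growth inhibition vs vehicle.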

[5] = NCI Yeast Anticancer Drug Screen. Data for the bub3 strain (AID 167); settings: S. cerevisiae bub3 mutant strain, hits give high values
Outline: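 Mutant yeast screening strain plus compound; vehicle-treated cultures serve as the 0% inhibition reference.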

[6] = NCI Yeast Anticancer Drug Screen. Data for the mlh1 rad18 strain (AID 175); settings: S. cerevisiae mlh1 rad18 strain growth inhibition, hits give high values
Outline: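 A repair-deficient yeast strain is exposed to test compound, and growth is scored relative to vehicle-treated controls.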

[7] = at 5.0 µM (retest, dose inferred, filed as 0.5)
[8] = at 50.0 µM (retest, dose inferred, filed as 5.0)

Measured: growth inhibition

Nc1ccc(C(=O)O)c(C(=O)O)c1.[Cl][Sn]([Cl])([Cl])[Cl]
active: [4]; at 50.0 µM 76.1% | [5]; at 50.0 µM 80.8%
inactive: [1]; [7] 3% | [1]; [8] -9% | [1]; at 50.0 µM 48% | [2]; [7] 3% | [2]; [8] 46% | [2]; at 50.0 µM 59.6% | [3]; [7] 8% | [3]; [8] 36% | [3]; at 50.0 µM 53.7% | [4]; [7] -4% | [4]; [8] -21% | [5]; [7] 1% | [5]; [8] -2% | [6]; [7] -3% | [6]; [8] 20% | [6]; at 50.0 µM 40.4%

Nc1ccc([As]=[As]c2ccc(N)cc2)cc1 (stereo not given)
active: [1]; [8] 71% | [1]; at 50.0 µM 73.7% | [2]; [8] 91% | [2]; at 50.0 µM 96.6% | [4]; at 50.0 µM 91.2% | [5]; [8] 91% | [5]; at 50.0 µM 97.2% | [6]; [8] 86% | [6]; at 50.0 µM 90.8%
inactive: [1]; [7] -14% | [2]; [7] 2% | [3]; [7] -16% | [3]; [8] 68% | [3]; at 50.0 µM 50.2% | [4]; [7] 2% | [4]; [8] 67% | [5]; [7] 3% | [6]; [7] -1%

Oc1c(Cl)c(Cl)cc(Cl)c1Cc1c(Cl)cc(Cl)c(Cl)c1[O][Pb]([c]1ccccc1)([c]1ccccc1)[c]1ccccc1
active: [1]; [7] 99% | [1]; [8] 87% | [1]; at 50.0 µM 99.5% | [2]; [7] 99% | [2]; [8] 90% | [2]; at 50.0 µM 99.5% | [3]; [7] 99% | [3]; [8] 89% | [3]; at 50.0 µM 99.7% | [4]; [7] 99% | [4]; [8] 87% | [4]; at 50.0 µM 99% | [5]; [7] 99% | [5]; [8] 89% | [5]; at 50.0 µM 99.3% | [6]; [7] 99% | [6]; [8] 87% | [6]; at 50.0 µM 99.5%

Oc1c(Cl)cc(Cl)c2ccccc12
active: [1]; [8] 71% | [1]; at 50.0 µM 86.5% | [3]; at 50.0 µM 91.5% | [6]; [8] 74% | [6]; at 50.0 µM 87%
inactive: [1]; [7] 11% | [2]; [7] 7% | [2]; [8] 38% | [2]; at 50.0 µM 27.6% | [3]; [7] 4% | [3]; [8] 63% | [4]; [7] 5% | [4]; [8] 14% | [4]; at 50.0 µM -18.9% | [5]; [7] 12% | [5]; [8] 44% | [5]; at 50.0 µM 9.2% | [6]; [7] 13%

O=C1C=Cc2ccccc2C1=O
inactive: [1]; [7] 29% | [2]; [7] 32% | [3]; [7] 30% | [4]; [7] 18% | [4]; at 50.0 µM 46.3% | [5]; [7] 36% | [6]; [7] 31%
active: [1]; [8] 87% | [1]; at 50.0 µM 83.6% | [2]; [8] 95% | [2]; at 50.0 µM 88.8% | [3]; [8] 72% | [3]; at 50.0 µM 88.2% | [4]; [8] 87% | [5]; [8] 97% | [5]; at 50.0 µM 91.9% | [6]; [8] 96% | [6]; at 50.0 µM 94.9%

O=C1C(CCl)(CCl)CCC12CNC(Cl)(Cl)C2 (stereo not given)
inactive: [1]; [7] -1% | [1]; [8] 0% | [1]; at 50.0 µM 6.8% | [2]; [7] -1% | [2]; [8] 4% | [2]; at 50.0 µM 15.8% | [3]; [7] 1% | [3]; [8] 0% | [3]; at 50.0 µM 21.6% | [4]; [7] 1% | [4]; [8] 5% | [4]; at 50.0 µM 39.6% | [5]; [7] -3% | [5]; [8] -5% | [5]; at 50.0 µM 23.2% | [6]; [7] -1% | [6]; [8] 0% | [6]; at 50.0 µM 28.8%

CC/C(=C/c1ccc(OC)cc1)[N+](=O)[O-]
inactive: [2]; [7] 35% | [3]; [7] 46% | [4]; [7] 20% | [5]; [7] 49% | [6]; [7] 40%
active: [1]; [7] 80% | [1]; [8] 99% | [1]; at 50.0 µM 99.2% | [2]; [8] 100% | [2]; at 50.0 µM 99.7% | [3]; [8] 99% | [3]; at 50.0 µM 99.5% | [4]; [8] 100% | [4]; at 50.0 µM 99% | [5]; [8] 99% | [5]; at 50.0 µM 99.3% | [6]; [8] 99% | [6]; at 50.0 µM 99.2%

N#CC1CC[CH-]CC1.[Cl-].[Cl-].[Cl-].[Cl-].[Cl-].[Sb+5].c1ccncc1
active: [1]; [8] 98% | [1]; at 50.0 µM 99.1% | [2]; [8] 100% | [2]; at 50.0 µM 96.3% | [3]; [8] 99% | [3]; at 50.0 µM 99.3% | [4]; [8] 99% | [4]; at 50.0 µM 99.3% | [5]; [8] 99% | [5]; at 50.0 µM 90.5% | [6]; [8] 99% | [6]; at 50.0 µM 98.5%
inactive: [1]; [7] -1% | [2]; [7] 3% | [3]; [7] 5% | [4]; [7] 11% | [5]; [7] -1% | [6]; [7] 3%

CCN1CCC(O)(c2ccc(Cl)cc2)C(C(=O)c2ccc(Cl)cc2)C1 (stereo not given)
active: [1]; at 50.0 µM 99% | [2]; [8] 74% | [2]; at 50.0 µM 97.8% | [3]; at 50.0 µM 98.8% | [4]; [8] 93% | [4]; at 50.0 µM 97.2% | [5]; [8] 80% | [5]; at 50.0 µM 98.5% | [6]; [8] 77% | [6]; at 50.0 µM 98.5%
inactive: [1]; [7] -8% | [1]; [8] 65% | [2]; [7] 6% | [3]; [7] 3% | [3]; [8] 67% | [4]; [7] -7% | [5]; [7] 18% | [6]; [7] 3%

COC1CCCC2OC3(OC)C(OC)CCCC3OC12OC (stereo not given)
inactive: [1]; [7] 3% | [1]; [8] -4% | [1]; at 50.0 µM 12.2% | [2]; [7] -1% | [2]; [8] -3% | [2]; at 50.0 µM 14.7% | [3]; [7] 2% | [3]; [8] -2% | [3]; at 50.0 µM 10.2% | [4]; [7] 5% | [4]; [8] -39% | [4]; at 50.0 µM 40.9% | [5]; [7] 3% | [5]; [8] 9% | [5]; at 50.0 µM 27.2% | [6]; [7] -1% | [6]; [8] -11% | [6]; at 50.0 µM 7.85%

Reference: PubChem BioAssay (NCI)
